In PubChem BioAssay AID1159580 (chemical genetic matrix, 2015):
The whole screen tested about 5,500 compounds, of which about 2,000 (36%) were called active. Inconclusive results (about 18%) are left out. Cut-off read from the data, not from the text of the source: active = normalized growth mostly below about 0.91 (no sharp cut-off); inconclusive = no clear call, values can overlap the other calls; inactive = mostly above about 0.92. The list shows a part of the results.

Experiment: chemical genetic growth profiling, strain panel (AID 1159580);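 note: tested at 20 µM; growth read once vehicle control cultures reached saturation at 30 °C; 1 = growth at the plate median or of vehicle wells; lower values mean less growth of the strain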
Conditions: growth OD

Measured: normalized growth

O=C1NS(=O)(=O)c2ccccc21
inactive: S. cerevisiae deletion strains, locus YJR066W, strain TOR1, stronger effect = lower value 0.939 | S. cerevisiae deletion strains, locus YKL009W, strain mrt4, stronger effect = lower value 0.988 | S. cerevisiae deletion strains, locus YKL068W, stronger effect = lower value 1 | S. cerevisiae deletion strains, locus YKL085W, strain MDH1 (second series), stronger effect = lower value 0.994 | S. cerevisiae deletion strains, locus YKL085W, strain MDH1, stronger effect = lower value 0.994 | S. cerevisiae deletion strains, locus YKL160W, strain elf1, stronger effect = lower value 0.991 | S. cerevisiae deletion strains, locus YKL190W, strain CNB1, stronger effect = lower value 1.01 | S. cerevisiae deletion strains, locus YKR001C, strain vps1, stronger effect = lower value 0.996 | S. cerevisiae deletion strains, locus YKR026C, strain gcn3, stronger effect = lower value 1.03 | S. cerevisiae deletion strains, locus YKR091W, strain srl3, stronger effect = lower value 1.01 | S. cerevisiae deletion strains, locus YLL001W, strain dnm1, stronger effect = lower value 0.986 | S. cerevisiae deletion strains, locus YLL026W, stronger effect = lower value 1.02 | S. cerevisiae deletion strains, locus YLL041C, strain sdh2, stronger effect = lower value 1.02 | S. cerevisiae deletion strains, locus YLR027C, strain aat2, stronger effect = lower value 1.02 | S. cerevisiae deletion strains, locus YLR039C, strain RIC1, stronger effect = lower value 1.01 | S. cerevisiae deletion strains, locus YLR058C, strain SHM2, stronger effect = lower value 1.02 | S. cerevisiae deletion strains, locus YLR102C, strain apc9, stronger effect = lower value 0.979 | S. cerevisiae deletion strains, locus YLR113W, strain HOG1, stronger effect = lower value 0.978 | S. cerevisiae deletion strains, locus YLR221C, strain rsa3, stronger effect = lower value 1.06 | S. cerevisiae deletion strains, locus YLR258W, strain gsy2, stronger effect = lower value 1.03 | S. cerevisiae deletion strains, locus YLR262C, strain YPT6 (second series), stronger effect = lower value 1.01 | S. cerevisiae deletion strains, locus YLR262C, strain YPT6, stronger effect = lower value 1.02 | S. cerevisiae deletion strains, locus YLR268W, strain sec22, stronger effect = lower value 0.978 | S. cerevisiae deletion strains, locus YLR320W, strain mms22, stronger effect = lower value 1.06 | S. cerevisiae deletion strains, locus YLR330W, strain CHS5, stronger effect = lower value 1 | S. cerevisiae deletion strains, locus YLR342W, strain FKS1 (second series), stronger effect = lower value 0.968 | S. cerevisiae deletion strains, locus YLR342W, strain FKS1, stronger effect = lower value 1.03 | S. cerevisiae deletion strains, locus YLR357W, strain rsc2, stronger effect = lower value 1.01 | S. cerevisiae deletion strains, locus YLR370C, strain arc18, stronger effect = lower value 1.02 | S. cerevisiae deletion strains, locus YLR371W, strain rom2, stronger effect = lower value 0.983 | S. cerevisiae deletion strains, locus YLR384C, strain iki3, stronger effect = lower value 1.04 | S. cerevisiae deletion strains, locus YLR418C, strain cdc73, stronger effect = lower value 0.989 | S. cerevisiae deletion strains, locus YML016C, strain PPZ1, stronger effect = lower value 1.01 | S. cerevisiae deletion strains, locus YML032C, strain rad52, stronger effect = lower value 0.986 | S. cerevisiae deletion strains, locus YML120C, strain ndi1, stronger effect = lower value 0.995 | S. cerevisiae deletion strains, locus YML124C, strain tub3, stronger effect = lower value 0.999 | S. cerevisiae deletion strains, locus YMR058W, strain fet3, stronger effect = lower value 1.03 | S. cerevisiae deletion strains, locus YMR078C, strain ctf18, stronger effect = lower value 0.989 | S. cerevisiae deletion strains, locus YMR125W, strain sto1, stronger effect = lower value 0.999 | S. cerevisiae deletion strains, locus YMR129W, stronger effect = lower value 1.02 | S. cerevisiae deletion strains, locus YMR205C, strain PFK2, stronger effect = lower value 1.03 | S. cerevisiae deletion strains, locus YMR223W, strain ubp8, stronger effect = lower value 0.985 | S. cerevisiae deletion strains, locus YMR231W, strain pep5, stronger effect = lower value 1.02 | S. cerevisiae deletion strains, locus YMR307W, strain GAS1, stronger effect = lower value 0.935 | S. cerevisiae deletion strains, locus YNL067W, strain RPL9B, stronger effect = lower value 1.01 | S. cerevisiae deletion strains, locus YNL071W, strain lat1, stronger effect = lower value 1.01 | S. cerevisiae deletion strains, locus YNL153C, strain GIM3, stronger effect = lower value 1.03 | S. cerevisiae deletion strains, locus YNL183C, strain NPR1, stronger effect = lower value 0.931 | S. cerevisiae deletion strains, locus YNL209W, strain ssb2, stronger effect = lower value 1 | S. cerevisiae deletion strains, locus YNL233W, strain BNI4, stronger effect = lower value 1.02 | S. cerevisiae deletion strains, locus YNL248C, strain rpa49, stronger effect = lower value 1.08 | S. cerevisiae deletion strains, locus YNL250W, strain rad50, stronger effect = lower value 0.985 | S. cerevisiae deletion strains, locus YNL271C, strain bni1, stronger effect = lower value 0.986 | S. cerevisiae deletion strains, locus YNL298W, strain CLA4, stronger effect = lower value 0.987 | S. cerevisiae deletion strains, locus YNL307C, strain MCK1, stronger effect = lower value 0.99 | S. cerevisiae deletion strains, locus YNL322C, strain KRE1 (second series), stronger effect = lower value 1.02 | S. cerevisiae deletion strains, locus YNR049C, strain mso1, stronger effect = lower value 1.02 | S. cerevisiae deletion strains, locus YNR052C, strain pop2, stronger effect = lower value 0.981 | S. cerevisiae deletion strains, locus YOL006C, strain TOP1, stronger effect = lower value 1.08 | S. cerevisiae deletion strains, locus YOL012C, strain htz1 1.16 | S. cerevisiae deletion strains, locus YOL147C, strain pex11, stronger effect = lower value 0.992 | S. cerevisiae deletion strains, locus YOR001W, strain rrp6, stronger effect = lower value 1.06 | S. cerevisiae deletion strains, locus YOR061W, strain CKA2, stronger effect = lower value 1.02 | S. cerevisiae deletion strains, locus YOR069W, strain VPS5, stronger effect = lower value 1.01 | S. cerevisiae deletion strains, locus YOR070C, strain gyp1, stronger effect = lower value 1.02 | S. cerevisiae deletion strains, locus YOR080W, strain dia2, stronger effect = lower value 1.03 | S. cerevisiae deletion strains, locus YOR083W, strain WHI5, stronger effect = lower value 0.981 | S. cerevisiae deletion strains, locus YOR106W, strain vam3, stronger effect = lower value 0.977 | S. cerevisiae deletion strains, locus YOR136W, strain idh2, stronger effect = lower value 0.986 | S. cerevisiae deletion strains, locus YOR144C, strain elg1, stronger effect = lower value 0.993 | S. cerevisiae deletion strains, locus YOR184W, strain ser1, stronger effect = lower value 0.987 | S. cerevisiae deletion strains, locus YOR231W, strain MKK1, stronger effect = lower value 0.985 | S. cerevisiae deletion strains, locus YOR265W, strain rbl2, stronger effect = lower value 1.03 | S. cerevisiae deletion strains, locus YOR270C, strain vph1, stronger effect = lower value 1.06 | S. cerevisiae deletion strains, locus YOR290C, strain snf2, stronger effect = lower value 0.963 | S. cerevisiae deletion strains, locus YOR316C, strain cot1, stronger effect = lower value 0.983 | S. cerevisiae deletion strains, locus YPL051W, strain arl3, stronger effect = lower value 1.02 | S. cerevisiae deletion strains, locus YPL078C, strain atp4, stronger effect = lower value 0.98 | S. cerevisiae deletion strains, locus YPL106C, strain sse1, stronger effect = lower value 0.997 | S. cerevisiae deletion strains, locus YPL240C, strain hsp82, stronger effect = lower value 1.01 | S. cerevisiae deletion strains, locus YPL241C, strain CIN2, stronger effect = lower value 1 | S. cerevisiae deletion strains, locus YPL256C, strain CLN2, stronger effect = lower value 0.979 | S. cerevisiae deletion strains, locus YPR119W, strain clb2, stronger effect = lower value 0.982 | S. cerevisiae deletion strains, locus YPR141C, strain kar3, stronger effect = lower value 0.982 | S. cerevisiae deletion strains, locus YPR163C, strain tif3, stronger effect = lower value 0.986 | S. cerevisiae deletion strains, locus YPR167C, strain met16, stronger effect = lower value 0.984 | S. cerevisiae deletion strains, strain wtn01, stronger effect = lower value 0.974 | S. cerevisiae strains, strain wild type, stronger effect = lower value 1.01
